Where “and” joins values, the source holds several entries; their conditions need not be identical. Equal values may be shown once. Calls of active or inactive are those of the source.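 The calls were made as follows, unless noted: active = compounds whose cell count with miR-34 switched on is under 0.7 times the count with it off; inactive = the rest.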
Assays:
[1] = sensitizers of A549 cells to miR-34 induction, primary screen, imaging, A549 dox-inducible miR-34, nuclei and caspase counts (AID 1347080); settings: A549 miR-34 inducible, Hoechst nuclei count, 48 h; also: test concentration not given here
[2] = survival rescue of mitochondrial mutant cells in low glucose, primary screen, MELAS cybrids, Rieske KO mouse fibroblasts, CellTiter-Glo (AID 1508586;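 active = mean z-score across replicates of 1.96 or higher in either the MELAS or the Rieske mutant cell line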;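 also: test concentration not given here; z relative to plate mean and SD of compound and empty wells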)
[3] = viability rescue of complex I mutant cybrids, primary screen, cell-based, galactose medium, ATP luminescence (AID 1645843;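 active = z-score of at least 1.8 in each of two replicates, scored against plate mean and spread of sample wells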;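 also: positive z means more ATP and so rescue of galactose-driven cybrid death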); settings: complex I mutant cybrid cells, 72 h, stronger effect = higher value
[4] = stronger effect = lower value, cell number ratio, induced over uninduced
[5] = measured here: relative caspase fold change +Dox/-Dox
[6] = measured here: total cells with miR-34 induction, stronger effect = lower value
[7] = measured here: total cells without miR-34 induction
[8] = MELAS cybrid survival, CellTiter-Glo 48 h, stronger effect = higher value
[9] = Rieske KO mouse fibroblast survival, CellTiter-Glo 72 h

Row | Structure (SMILES) | fold change [1, 4] | fold change [1, 5] | cell count [1, 6] | cell count [1, 7] | z-score [2, 8] | z-score [2, 9] | z-score [3]
1 | CC(C)C(N)C(=O)OCCOCn1cnc2c(=O)[nH]c(N)nc21 (stereo not drawn) | 0.946 (inactive) and 0.861 (inactive) | 1.94 and 0.803 | 9720 and 8030 | 10300 and 9320 | -0.311 (inactive) | 0.593 | 0.365 (inactive)
2 | CC(C)(N)c1cn(C2CCN(c3nc(N)nc4nc[nH]c34)CC2)nn1 | 0.945 (inactive) | 0.882 | 9180 | 9720 | 1.11 (inactive) | -0.203 | -0.545 (inactive)
3 | CN1CC2c3ccccc3Oc3ccc(Cl)cc3C2C1 (stereo not drawn) | 0.788 (inactive) | 0.355 | 4990 | 6330 | 0.214 (inactive) | 0.0022 | -2.21 (inactive)
4 | Cc1cc(C(=O)N2CCc3[nH]nc(COc4ccccc4)c3C2)c(C)o1 | 0.899 (inactive) | 1.21 | 8460 | 9410 | -0.0896 (inactive) | -0.219 | -0.42 (inactive)
5 | CC(C)(O)c1ccccc1CCC(SCC1(CC(=O)O)CC1)c1cccc(C=Cc2ccc3ccc(Cl)cc3n2)c1 (stereo not drawn) | 0.925 (inactive) and 0.834 (inactive) | 1.67 and 2.27 | 8950 and 7950 | 9680 and 9540 | -0.195 (inactive) | -0.136 | 0.25 (inactive)
6 | O=C(O)c1ccc(-c2ccccc2OC(F)(F)F)o1 | 0.872 (inactive) | 0.264 | 8780 | 10100 | -0.488 (inactive) | 0.181 | 0.04 (inactive)
7 | C=CCNC(=O)c1cccnc1-c1ccc(OC)c2ncccc12 | 0.914 (inactive) | 1.9 | 9130 | 9990 | -0.163 (inactive) | -0.219 | -0.545 (inactive)
8 | CCCCCCCCCCCCCCCC(=O)NCC(=O)O | 0.908 (inactive) | 1.05 | 9030 | 9940 | -0.0953 (inactive) | 0.105 | 1.27 (inactive)
9 | Cc1nc(C(=O)O)nn1-c1cc(Cl)cc(Cl)c1 | 0.931 (inactive) | 0.603 | 8310 | 8930 | -0.498 (inactive) | -0.479 | 0.61 (inactive)
10 | O=C(Nc1c[nH]c2ccccc12)c1cc(-c2ccc(F)cc2)n[nH]1 | 0.84 (inactive) | 1.42 | 7140 | 8510 | -0.224 (inactive) | 0.73 | -0.56 (inactive)
11 | CCn1ccnc1CN(C)C(=O)c1cc(-c2cnc(N)nc2)nc2c(C)cccc12 | 0.899 (inactive) | 1.48 | 8320 | 9260 | -1.11 (inactive) | 1.17 | 1.16 (inactive)
12 | COc1cc2c(cc1-c1nnc3ccccn13)OCO2 | 0.908 (inactive) | 2.79 | 8030 | 8840 | 0.597 (inactive) | -0.284 | -0.465 (inactive)
13 | Cc1nn(C)c(C)c1-c1ccnc(NCCc2nc3ccc(Cl)cc3[nH]2)n1 | 0.924 (inactive) | 3.32 | 1430 | 1550 | -0.908 (inactive) | 0.453 | -0.38 (inactive)
14 | Cc1nc(-c2ccnc(N)n2)cn1Cc1c(Cl)cccc1Cl | 0.853 (inactive) | 0.94 | 7950 | 9330 | -0.789 (inactive) | 0.727 | -0.225 (inactive)
15 | CS(=O)(=O)Nc1ccc(C(=O)O)cc1 | 0.918 (inactive) | 0.714 | 8860 | 9650 | 0.13 (inactive) | -0.244 | 0.365 (inactive)
16 | COC1C=CO[C@@]2(C)Oc3c(C)c(O)c4c(O)c(c(C=NN5CCN(C6CCCC6)CC5)c(O)c4c3C2=O)NC(=O)C(C)=CC=CC(C)C(O)C(C)C(O)C(C)C(OC(C)=O)C1C (stereo partly drawn) | 1.26 (inactive) and 0.937 (inactive) | 1.41 and 0.74 | 6670 and 7260 | 5310 and 7750 | -0.432 (inactive) | -0.0629 | 0.32 (inactive)
17 | COc1cc(N2CCN(Cc3ccccc3F)C(=O)C2)ncn1 | 0.848 (inactive) | 1.97 | 6780 | 7990 | -0.24 (inactive) | -0.349 | -0.475 (inactive)
18 | NS(=O)(=O)c1ccc(C(=O)NCc2ccccc2)cc1 | 0.871 (inactive) | 0.5 | 8310 | 9540 | 0.51 (inactive) | -0.575 | 0.795 (inactive)
19 | O=C(Nc1n[nH]c(-c2ccco2)n1)N1CCc2ccccc2C1 | 0.896 (inactive) | 0.879 | 7540 | 8420 | 1.17 | 3.81 | 0.1 (inactive)
20 | CC(NC(=O)OCc1ccccc1)C(=O)O (stereo not drawn) | 0.909 (inactive) | 0.337 | 9090 | 10000 | 0.137 (inactive) | 0.148 | 0.185 (inactive)
21 | O=[N+]([O-])c1ccc2[nH]ncc2c1 | 0.885 (inactive) | 0.558 | 8690 | 9820 | 0.727 (inactive) | -0.415 | -0.195 (inactive)
22 | COc1ccc(CN2CCN(c3ncnc4sccc34)CC2=O)cc1 | 0.842 (inactive) | 1.22 | 5020 | 5960 | -0.496 (inactive) | -0.343 | 0.64 (inactive)
23 | O=C(O)c1ccc(B(O)O)cc1 | 0.887 (inactive) | 0.4 | 8340 | 9400 | 0.638 (inactive) | 0.194 | 0.105 (inactive)
24 | O=c1ccc2ccccc2[nH]1 | 0.871 (inactive) | 0.441 | 8280 | 9510 | 1.28 (inactive) | 0.0217 | 0.98 (inactive)
25 | O=C1CN(c2ncnc3sccc23)CCN1C1CCCC1 | 0.857 (inactive) | 1.28 | 8070 | 9410 | -1.24 (inactive) | -0.154 | 1.98 (inactive)
26 | CC(C)n1cc(-c2cc(C(=O)N(C)Cc3ccncc3)c3ccc(F)cc3n2)cn1 | 0.897 (inactive) | 1.79 | 8810 | 9830 | -0.679 (inactive) | 0.655 | -0.46 (inactive)
27 | COc1ncccc1C(=O)N1CCOc2ccccc21 | 1 (inactive) | 1.28 | 8450 | 8420 | 0.0792 (inactive) | -0.0817 | -0.395 (inactive)
28 | O=C(O)CN(CCO)CCO | 0.873 (inactive) | 0.542 | 8460 | 9690 | -0.0565 (inactive) | -0.265 | 0.37 (inactive)
29 | CCOC(=O)c1c(C)nn(-c2ccc(N)cc2)c1C | 0.897 (inactive) | 0.586 | 8580 | 9570 | -0.251 (inactive) | -0.884 | -0.7 (inactive)

From PubChem BioAssay
